Bioassay records as filed in PubChem.
A selection: hits, their analogues and other compounds. The true share with any hit is near 18%.
LDHA inh = inhibitors of human lactate dehydrogenase A; P00338; activity change, % (values are at about 110 or 230 µM); 480,000 tested, 0.15% active; purified LDHA, NADH/diaphorase-resazurin fluorescence; active compounds read low; in the data active = activity change below about -30%; inconclusive = mostly about -25% to -30%;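 note: plate controls were DMSO wells for no effect and wells without enzyme for full effect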
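LDH5 2 nM; NADH 0.06 mM, pyruvate 0.2 mM; 200 mM Tris pH 7.4, EDTA, Tween-20; 5 min RT. Detection: diaphorase 0.133 mg/mL + resazurin 37 µM, fluorescence ex540/em590 at 0 and 20 min; normalized to enzyme-free and DMSO wells.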
TDP1 cell CPT = growth inhibition of DT40 Tdp1-/-;hTDP1 cells with camptothecin (screen for TDP1 inhibitors); chicken DT40 Tdp1-/-;hTDP1 cells + 20 nM CPT, ATP luminescence, 48 h; Potency, µM (top dose mostly 46.2 µM), without a hit: at the top dose activity change, negative = growth inhibition, usual class: inhibitors; 420,000 tested, 12% active; note: potency is the fitted concentration of half-maximal effect; nearly all actives have a fitted effect of over 55% in size
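Cell growth measured by CellTiter-Glo luminescence after a minimum 48 h, 37 C compound exposure with 20 nM CPT in Tdp1-knockout DT40 cells stably expressing hTDP1, seeded 400/well; qHTS titration format.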
RORgamma inh = ROR gamma (mouse) transcription inhibition. P51450. Drosophila S2 Gal4-RORgamma UAS-luciferase reporter, 20 h. Potency, µM (series often up to 53.6 µM), inactives show top-dose activity change, negative = inhibition, most hits filed as inhibitors. 310,000 tested, 5.4% active. AID 2551; note: potency is the fitted concentration of half-maximal effect; nearly all actives have a fitted effect of over 60% in size
Target sequence (P51450 whole entry, looked up, the tested form may be a part): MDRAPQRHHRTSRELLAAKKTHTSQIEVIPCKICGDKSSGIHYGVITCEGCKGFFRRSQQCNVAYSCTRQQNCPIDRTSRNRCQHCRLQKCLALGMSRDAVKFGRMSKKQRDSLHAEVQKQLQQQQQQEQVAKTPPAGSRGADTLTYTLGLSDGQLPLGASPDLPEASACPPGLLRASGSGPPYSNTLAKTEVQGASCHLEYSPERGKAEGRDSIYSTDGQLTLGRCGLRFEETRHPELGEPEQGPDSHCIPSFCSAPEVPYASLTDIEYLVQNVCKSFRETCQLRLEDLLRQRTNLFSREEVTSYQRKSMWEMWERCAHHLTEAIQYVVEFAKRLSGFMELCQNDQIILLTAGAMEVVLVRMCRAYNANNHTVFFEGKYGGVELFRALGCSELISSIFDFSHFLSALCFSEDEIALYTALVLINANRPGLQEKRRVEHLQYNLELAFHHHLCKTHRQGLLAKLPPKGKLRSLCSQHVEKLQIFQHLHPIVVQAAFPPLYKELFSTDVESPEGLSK
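Schneider cells (Drosophila), stable Gal4 DBD–ROR gamma + UAS-luc; 1 hr cmpd preincubation; Cu2+ induction 700 uM final; 20 hr ambient; luminescence.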
TDP1 cell noCPT = qHTS for Inhibitors of human tyrosyl-DNA phosphodiesterase 1 (TDP1): qHTS in cells in absence of CPT; DT40 Tdp1-/- hTDP1 cells, no CPT, ATP luminescence, 48 h; Potency, µM (highest dose often 46.2 µM), without a hit: at the top dose activity change, negative = growth inhibition, usual class: inhibitors; 420,000 tested, 15% active; AID 686978, 2013; note: potency is the fitted concentration of half-maximal effect; nearly all actives have a fitted effect of over 55% in size
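Readout: luminescence from CellTiter-Glo after 30 min in the dark at RT. Cells: DT40 Tdp1-/- with stable hTDP1, 400/well. Exposure: compounds alone, ≥48 hr, 37 °C.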
IL-1B inflam inh = blocks inflammasome-driven IL-1 beta release; THP-1 LPS/ATP IL-1B secretion, AlphaLISA, 16 h; active compounds read low; activity change, % at 57.5 µM; 360,000 tested, 4.7% active; AID 743279; in the data active = activity change below about -50%; inconclusive = mostly about -30% to -49%
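Secreted IL-1B measured by AlphaLISA bead assay after 16 h compound exposure of THP-1 cells; compounds (final up to 57.5 uM) added 1 h before LPS (250 ng/mL) and ATP (1.25 mM) stimulation; lower signal means less secretion.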
Gal4-VP16 FLuc = inhibits Gal4-VP16 luciferase reporter, ROR gamma counter-screen | Drosophila S2 Gal4-VP16 UAS-luciferase, luminescence, 20 h | Potency, µM (top dose mostly 53.6 µM), for inactives: at the highest dose activity, negative = inhibition, hits mostly inhibitors | 310,000 tested, 3.5% active | AID 2546;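 note: Gal4-VP16 expression switched on by copper sulfate through the metallothionein promoter; potency is the fitted concentration of half-maximal effect; nearly all actives have a fitted effect of over 50% in size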
* marks the source's active call; other numbers are inactive results; u = inconclusive; x = no result shown. Unless noted, calls come from the whole dose curve; as a rule, active = well fitted curve in the direction sought with a large enough effect; inconclusive = small, poorly fitted or top-dose-only effect, or another doubt; inactive = no such curve, though single readings can be large; an effect the other way counts as inactive or inconclusive. Unless noted, % is set by controls: 0 for no effect and ±100 for the full control effect.

SMILES | LDHA inh | TDP1 cell CPT | RORgamma inh | TDP1 cell noCPT | IL-1B inflam inh | Gal4-VP16 FLuc
COc1cc2nc(Cl)nc(N3CCCCC3)c2cc1OC | -7 | -15% | -3% | 26µM* | -61* | -4%
COc1ccc(/C=N/NC(=S)Nc2cccc(C(=O)O)c2)cc1 | -14 | 12% | 3.5µM* | 16% | 3 | 11µM*
CC1(C)CC(=O)C(C=Nc2ccc(O)c(N=CC3=C(O)CC(C)(C)CC3=O)c2)=C(O)C1 | 6 | 16µM* | -14% | u | 7 | -1%
COCCNC(=O)c1ccc2c(c1)N(Cc1c(F)cccc1Cl)C(=O)c1ccccc1S2 | -2 | -27% | x | 21µM* | x | x
O=C(Nc1ccccc1C(F)(F)F)c1ccc(CN2CCC(Cc3ccccc3)CC2)cc1 | -4 | 18µM* | 29% | -96% | -52* | -3%
Cc1ccc(S(=O)(=O)N(C)c2ccc(C(=O)NCC(c3ccco3)N3CCCC3)cc2)cc1 (stereo unspecified) | -5 | u | x | 16µM* | -17 | x
CCC(=O)OCCCNc1nc(-c2ccc(Cl)cc2)nc2ccccc12 | 2 | u | x | u | x | x
CC1(C)CC(=O)/C(=C(\O)Cc2ccccc2)C(=NCCCCCC(=O)O)C1 | 8 | -15% | -4% | u | -1 | -16%
CCN(CC)c1ccc(NS(=O)(=O)c2ccc(-c3coc(C)n3)cc2)c(C)c1 | 18 | 16µM* | x | 18µM* | x | x
COc1cc(CNc2ccc(O)cc2)cc(Br)c1OCc1ccccc1 | 13 | u | u | u | -8 | u
Nc1nc(Nc2ccccc2F)sc1C(=O)c1ccccc1 | 1 | 12µM* | -24% | u | -20 | -1%
COc1ccccc1CNC(=O)CC(C)C | -7 | 23µM* | 7% | u | 7 | -1%
CCc1[nH]c(C(=O)OC(C)C(=O)NC2CCCC2)c(C)c1C(=O)OC (stereo unspecified) | 10 | x | x | x | x | x
CC1CCCN(c2nc(-c3ccc(Cl)cc3)nc3ccccc23)C1 (stereo unspecified) | 4 | x | x | x | x | x
COc1ccc(S(=O)(=O)NCC(c2ccc(N(C)C)cc2)N2CCc3ccccc32)cc1 (stereo unspecified) | -9 | u | x | u | x | x
CCCCN1C(=N)N([C@@H](C)CN2CCC[C@H]2CN2C(N)=NC[C@H]2CC(C)C)C[C@H]1Cc1ccccc1 | -10 | 16µM* | x | u | -54* | x
Oc1ccc(C(=S)N2CCN(c3cccc(Cl)c3)CC2)cc1 | -7 | u | 18% | u | -93* | -7%
Cc1ccc2[nH]c(=O)c(CN(Cc3ccccc3)Cc3nnnn3Cc3ccco3)cc2c1 | 3 | 8.9µM* | x | u | x | x
O=C(N/N=C/C=C/c1ccccc1[N+](=O)[O-])c1ccncc1 | 1 | u | 11µM* | u | 20 | 20µM*
CCOC(=O)C1(Cc2cccc(OC)c2)CCN(Cc2cnc(SC)nc2)CC1 | -5 | -27% | 12% | u | 7 | -5%
COc1ccc(NC(=O)c2cccc(N3C(=O)C4C5CCC(C5)C4C3=O)c2)cc1 (stereo unspecified) | -4 | u | 1% | u | 12 | 3%
COC(=O)c1ccccc1NS(=O)(=O)c1c(C)nn(C)c1C | 9 | x | x | x | x | x
CSc1ncc(CN2CCC(C(=O)Nc3cccc(-c4cscn4)c3)CC2)cn1 | -2 | u | 25% | u | u | -4%
OCc1cnc(SCc2cccc(F)c2)n1Cc1ccc(F)cc1 | 1 | 21µM* | x | u | x | x
Cc1cc(S(=O)(=O)NCCO)ccc1F | 1 | x | x | x | x | x
SMILES | LDHA inh | TDP1 cell CPT | RORgamma inh | TDP1 cell noCPT | IL-1B inflam inh | Gal4-VP16 FLuc
CCS(=O)(=O)N1CCc2cc(C(=O)Nc3ccc(C)c(Cl)c3)ccc21 | 0 | 18µM* | x | 13µM* | x | x
COC(=O)c1nn(-c2ccc3c(c2)CCN3C(C)=O)cc1O | -4 | u | 7.1µM* | u | -21 | 8.9µM*
CC(=O)c1ccc(NC(=O)C2CCCN(c3ncnc4c3nc3n4CCCCC3)C2)cc1 (stereo unspecified) | -2 | u | -7% | 13µM* | -61* | u
O=C(O)C1(c2cccc(Br)c2)CCCC1 | 4 | x | x | x | x | x
CCn1c(SC(C)C(=O)Nc2nccs2)nnc1-c1ccco1 (stereo unspecified) | -17 | x | x | x | x | x
COc1ccc(CCC2CCN(C(=O)C3CCN(S(=O)(=O)c4ccc(C)cc4C)CC3)CC2)cc1 | 2 | x | x | x | x | x
COc1ccc(/C=C/C(=O)Nc2ccccc2F)cc1S(=O)(=O)N1CCOCC1 | -4 | u | x | -17% | -88* | x
Cc1ccccc1-c1cc(=O)c2cc(NC(=O)c3ccc(F)cc3)ccc2o1 | 10 | x | x | x | x | x
COc1ccccc1NC(=O)Cn1c(SCC(=O)Nc2ccc(F)cc2)nc2ccccc21 | -8 | u | x | u | x | x
O=C(NN=C1CCN(Cc2ccccc2)CC1)c1cc2ccccc2cc1O | 14 | 4% | 4% | -3% | 0 | 1%
Cc1ccc2ccc(C(Nc3ccccc3)c3ccccc3)c(O)c2n1 (stereo unspecified) | -2 | 10µM* | x | 6.5µM* | 47 | x
O=C(Cn1ncc2c(=O)oc3ccccc3c21)NCc1cccnc1 | -3 | 1.3µM* | -2% | 9.2µM* | 4 | -2%
COc1ccc(-c2csc3ncnc(Oc4cccc5ccc(C)nc45)c23)cc1 | -8 | 16µM* | u | u | -9 | -2%
Cc1ccc(N(C(C)C(=O)NCc2ccncc2)S(C)(=O)=O)cc1 (stereo unspecified) | 1 | x | x | x | x | x
CC1CC(=S)Nc2ccccc2N1C(=O)Nc1ccccc1 (stereo unspecified) | -5 | 4% | 10µM* | -10% | 11 | u
COc1ccc(CNC(=O)c2ccc(NC(=O)N3CCSc4ccccc43)cc2)cc1 | -2 | u | x | u | x | x
CC1=CCC2C(=O)N(c3nc4ccccc4n3C)C(=O)C2C1 (stereo unspecified) | -4 | -2% | 3.5µM* | -7% | 12 | u
CCOc1ccc2nc(C)cc(Nc3ccc(C(=O)OC)cc3)c2c1 | -3 | x | x | x | x | x
CCCc1nnc(NC(=O)CCS(=O)(=O)Cc2ccccc2)s1 | -16 | u | 22% | u | 0 | 1%
O=C(Cn1c(-c2ccccc2)c[n+]2ccsc12)c1ccc(Br)cc1 | -4 | 7.3µM* | 37% | 3.3µM* | -86* | 9%
Cc1ccc(Cc2c(-c3ccco3)nc3c(C)cc(Br)cn23)cc1 | 2 | 3.7µM* | x | 6.5µM* | -70* | x
